Values joined by “and” are separate entries in the source; they are usually repeats but may differ in a detail not shown here. Equal values may be shown once. Results filed as inconclusive are left out. Entries that show only a call come without a potency. More than one record can exist for a structure, and the calls need not agree. Active and inactive are the calls of the source. Calls come from the whole dose curve; as a rule, active = well fitted curve in the direction sought with a large enough effect in the repeat runs; inconclusive = weak or mixed curves; inactive = no such curve, though single readings can be large; an effect the other way counts as inactive or inconclusive.
Legend:
[1] = Human pregnane X receptor (PXR) small molecule agonists, qHTS cell viability counter screen (AID 1346977); note: nearly all actives have a fitted effect of over 50% in size
How it was run: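 Measures live-cell protease fluorescence (CellTiter-Fluor) in PXR-Luc HepG2 cells treated 24hr with compounds at 37C. Cells had 5hr to attach before pin transfer of DMSO solutions.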

[2] = Caspase-3/7 induction in HepG2 cells by small molecules, qHTS assay (AID 1346978); note: nearly all actives have a fitted effect of over 15% in size
How it was run: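 Caspase-3/7 induction was measured by Caspase-Glo 3/7 luminescence (30 min, room temperature) after a 17 hr compound exposure of wild-type HepG2 cells seeded at 2,000 per well and pre-incubated 5 hr.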

[3] = Caspase-3/7 induction in CHO-K1 cells by small molecules, qHTS cell viability counter screen (AID 1346979); note: nearly all actives have a fitted effect of over 35% in size; note: potency is the fitted concentration of half-maximal effect
How it was run: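 In the same wells as the caspase read, viability of compound-treated wild-type CHO-K1 cells was assessed using CellTiter-Fluor, added after 16hr at 37C and measured by fluorescence following 1hr further incubation.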

[4] = Caspase-3/7 induction in CHO-K1 cells by small molecules, qHTS assay (AID 1346980); note: nearly all actives have a fitted effect of over 15% in size
How it was run: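 Luminescent Caspase-Glo 3/7 read (30min, room temperature) quantified apoptosis induction. Cells were wild-type CHO-K1, treated with compound for 17hr at 37 C and 5% CO2.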

[5] = Caspase-3/7 induction in HepG2 cells by small molecules, qHTS cell viability counter screen (AID 1346981); note: series mostly up to about 92 µM; nearly all actives have a fitted effect of over 30% in size
How it was run: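 In this quantitative HTS counter screen, compounds delivered in DMSO were left on unmodified HepG2 cells for 16 hr at 37 C. Viability was then determined fluorometrically with CellTiter-Fluor, in parallel with caspase-3/7 induction in the same wells.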

[6] = biological target: Nuclear receptor subfamily 1 group I member 2 (Homo sapiens) (UniProt O75469); test: Human pregnane X receptor (PXR) small molecule agonists, qHTS assay (AID 1346982); note: nearly all actives have a fitted effect of over 35% in size
How it was run: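 Reporter HepG2 cells expressing PXR-Luc are cultured in charcoal-stripped FBS (5%), treated with compounds for 24 hr at 37 C, and assayed by ONE-Glo luminescence after 30 min at room temperature.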

[7] = biological target: Cytochrome P450 2D6 (Homo sapiens) (UniProt P10635); test: Cytochrome P450 Family 2 Subfamily D Member 6 (CYP2D6) small molecule antagonists: luciferase reporter qHTS assay (AID 1671196); note: nearly all actives have a fitted effect of over 50% in size; note: potency is the fitted concentration of half-maximal effect
How it was run: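 Test chemicals meet CYP2D6 plus proluciferin substrate (10 min, RT); NADPH regenerating solution then drives turnover for 1 h. Detection reagent halts the reaction; luminescence measured after 20 min.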

[8] = biological target: Cytochrome P450 2C19 (Homo sapiens) (UniProt P33261); test: Cytochrome P450 Family 2 Subfamily C Member 19 (CYP2C19) small molecule antagonists: luciferase reporter qHTS assay (AID 1671197); note: nearly all actives have a fitted effect of over 65% in size; note: potency is the fitted concentration of half-maximal effect
How it was run: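 Luminescent readout of CYP2C19 activity: luciferin product detected 20 min after adding detection reagent. Before that, compound and enzyme-substrate mix preincubated 10 min at room temperature; NADPH-regenerating system started a 1 h, 37C reaction. Ketoconazole as positive control.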

[9] = biological target: Cytochrome P450 1A2 (Homo sapiens) (UniProt P05177); test: Cytochrome P450 Family 1 Subfamily A Member 2 (CYP1A2) small molecule antagonists: luciferase reporter qHTS assay (AID 1671199); note: nearly all actives have a fitted effect of over 50% in size; note: potency is the fitted concentration of half-maximal effect
How it was run: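 Steps: enzyme-substrate mix dispensed; test compounds and furafylline control pinned in; 10 min room temperature; NADPH regeneration solution added, 1 h; reaction stopped with luciferin detection reagent; luminescence read after 20 min.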

[10] = biological target: Voltage-gated inwardly rectifying potassium channel KCNH2 (Homo sapiens) (UniProt Q12809); test: Human Ether-a-go-go-Related Gene (hERG) channel small molecule antagonists: fluorescence cell-based qHTS assay (AID 1671200);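 note: hERG-expressing U2OS cells given a thallium stimulus after FluxOR II dye loading; series mostly up to about 77 µM; nearly all actives have a fitted effect of over 50% in size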
How it was run: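 Quantitative HTS in hERG-U2OS cells: thallium entry through the channel reports activity, read as continuous 480/540 nm fluorescence over 2 min after stimulus addition.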

[11] = biological target: Cytochrome P450 3A4 (Homo sapiens) (UniProt P08684); test: Cytochrome P450 Family 3 Subfamily A Member 4 (CYP3A4) small molecule antagonists: luciferase reporter qHTS assay (AID 1671201)
How it was run: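 Inhibition of CYP3A4 is measured as loss of light: the enzyme converts a proluciferin substrate to luciferin, detected luminescently. Reaction ran 1 h at room temperature with NADPH regeneration after a 10 min compound preincubation.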

[12] = biological target: Nuclear receptor subfamily 1 group I member 2 (Rattus norvegicus) (UniProt Q9R1A7); test: Rat pregnane X receptor (rPXR) activation by small molecules, qHTS assay (AID 1346983); settings: rPXR luciferase reporter cells, One-Glo luminescence, 24 h; stronger effect = higher value; note: nearly all actives have a fitted effect of over 20% in size
How it was run: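 Luminescent readout (One-Glo luciferase, 30 min room temperature) followed 24 hr compound treatment at 37 C of rPXR cells plated 2,000 per well and preincubated 5hr; qHTS format with compounds delivered in DMSO.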

[13] = biological target: Nuclear receptor subfamily 1 group I member 2 (Homo sapiens) (UniProt O75469); test: CYP3A4 induction through human pregnane X receptor (PXR) by small molecules, qHTS assay (AID 1346984); note: nearly all actives have a fitted effect of over 40% in size
How it was run: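 Induction measured in HepG2-based DPX-2 cells co-expressing human PXR and a CYP3A4 promoter-driven luciferase. After a 24-hour compound exposure, cells received CYP3A4 luciferin substrate at 3uM final for 3 hours, and light output was then recorded.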

[14] = biological target: Nuclear receptor subfamily 1 group I member 2 (Homo sapiens) (UniProt O75469); test: Human pregnane X receptor (PXR) activation by small molecules, qHTS assay (AID 1346985); note: nearly all actives have a fitted effect of over 40% in size
How it was run: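 DPX-2 cells (HepG2 co-transfected with a PXR response element and a CYP3A4-promoter luciferase construct) were seeded at 2,000 per well, rested 5 hr at 37C, then exposed to DMSO-dissolved compounds for 24 hr. Activation was read as luciferase luminescence.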

[15] = biological target: Cytochrome P450 2C9 (Homo sapiens) (UniProt P11712); test: Cytochrome P450 Family 2 Subfamily C Member 9 (CYP2C9) small molecule antagonists: luciferase reporter qHTS assay (AID 1671198)
How it was run: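 Enzyme-substrate mix preincubated with compound 10 min at room temperature; reaction started with NADPH regeneration solution, 1 h 37C. Luminescent luciferin product read after 20 min detection reagent.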

Sequence of Cytochrome P450 1A2 (Homo sapiens) (P05177 whole entry, looked up): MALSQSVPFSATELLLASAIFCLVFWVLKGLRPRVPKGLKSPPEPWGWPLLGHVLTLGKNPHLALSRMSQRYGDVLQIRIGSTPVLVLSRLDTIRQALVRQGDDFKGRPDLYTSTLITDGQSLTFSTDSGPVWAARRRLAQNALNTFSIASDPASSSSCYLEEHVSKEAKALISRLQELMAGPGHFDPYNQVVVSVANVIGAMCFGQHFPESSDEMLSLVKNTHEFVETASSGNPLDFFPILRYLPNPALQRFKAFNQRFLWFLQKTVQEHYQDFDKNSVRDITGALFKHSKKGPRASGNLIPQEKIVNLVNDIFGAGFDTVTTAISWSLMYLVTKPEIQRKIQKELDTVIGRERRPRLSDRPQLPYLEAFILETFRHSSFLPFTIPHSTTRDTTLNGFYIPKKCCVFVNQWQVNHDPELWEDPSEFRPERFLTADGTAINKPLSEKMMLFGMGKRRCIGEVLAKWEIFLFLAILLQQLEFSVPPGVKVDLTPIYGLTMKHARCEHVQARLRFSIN
Sequence of Cytochrome P450 3A4 (Homo sapiens) (P08684 whole entry, looked up): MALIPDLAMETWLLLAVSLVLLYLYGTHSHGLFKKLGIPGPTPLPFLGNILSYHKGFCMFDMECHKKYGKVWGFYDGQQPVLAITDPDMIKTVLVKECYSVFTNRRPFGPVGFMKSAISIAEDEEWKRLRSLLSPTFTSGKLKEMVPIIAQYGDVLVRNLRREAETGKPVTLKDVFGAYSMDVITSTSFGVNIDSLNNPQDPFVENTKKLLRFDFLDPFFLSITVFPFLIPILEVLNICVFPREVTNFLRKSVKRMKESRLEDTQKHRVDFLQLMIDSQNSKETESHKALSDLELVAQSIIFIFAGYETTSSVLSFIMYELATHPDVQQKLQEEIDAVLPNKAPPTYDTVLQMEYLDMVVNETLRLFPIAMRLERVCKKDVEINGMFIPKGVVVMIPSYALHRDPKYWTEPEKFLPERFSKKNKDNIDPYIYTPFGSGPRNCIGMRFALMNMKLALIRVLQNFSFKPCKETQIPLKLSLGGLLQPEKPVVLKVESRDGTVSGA
Sequence of Cytochrome P450 2D6 (Homo sapiens) (P10635 whole entry, looked up): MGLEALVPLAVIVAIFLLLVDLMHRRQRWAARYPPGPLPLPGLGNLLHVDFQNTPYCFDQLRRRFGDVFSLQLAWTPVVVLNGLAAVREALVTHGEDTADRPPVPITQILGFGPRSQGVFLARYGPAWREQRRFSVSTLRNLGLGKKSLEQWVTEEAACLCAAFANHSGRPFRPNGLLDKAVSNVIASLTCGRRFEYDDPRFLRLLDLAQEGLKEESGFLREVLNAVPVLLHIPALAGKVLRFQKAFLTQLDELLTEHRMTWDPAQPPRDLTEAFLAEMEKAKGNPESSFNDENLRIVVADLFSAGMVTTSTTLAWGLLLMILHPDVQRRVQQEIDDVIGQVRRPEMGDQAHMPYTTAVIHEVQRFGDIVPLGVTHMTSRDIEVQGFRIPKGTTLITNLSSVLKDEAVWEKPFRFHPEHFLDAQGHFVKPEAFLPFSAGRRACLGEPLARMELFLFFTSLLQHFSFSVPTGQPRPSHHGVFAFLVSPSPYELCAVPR
Sequence of Cytochrome P450 2C9 (Homo sapiens) (P11712 whole entry, looked up): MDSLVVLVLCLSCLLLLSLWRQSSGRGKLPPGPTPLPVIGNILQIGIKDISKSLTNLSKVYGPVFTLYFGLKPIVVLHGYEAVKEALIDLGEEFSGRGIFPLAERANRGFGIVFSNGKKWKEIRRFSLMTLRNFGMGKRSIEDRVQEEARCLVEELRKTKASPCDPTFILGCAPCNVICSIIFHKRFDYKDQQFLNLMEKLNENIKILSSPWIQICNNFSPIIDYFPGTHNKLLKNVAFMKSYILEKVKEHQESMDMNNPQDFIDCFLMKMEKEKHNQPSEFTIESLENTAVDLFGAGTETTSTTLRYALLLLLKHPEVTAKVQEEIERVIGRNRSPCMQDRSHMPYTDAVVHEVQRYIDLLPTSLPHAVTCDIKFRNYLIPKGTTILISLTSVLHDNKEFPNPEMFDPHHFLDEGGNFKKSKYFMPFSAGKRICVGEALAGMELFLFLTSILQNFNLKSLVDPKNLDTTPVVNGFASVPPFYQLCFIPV
Sequence of Cytochrome P450 2C19 (Homo sapiens) (P33261 whole entry, looked up): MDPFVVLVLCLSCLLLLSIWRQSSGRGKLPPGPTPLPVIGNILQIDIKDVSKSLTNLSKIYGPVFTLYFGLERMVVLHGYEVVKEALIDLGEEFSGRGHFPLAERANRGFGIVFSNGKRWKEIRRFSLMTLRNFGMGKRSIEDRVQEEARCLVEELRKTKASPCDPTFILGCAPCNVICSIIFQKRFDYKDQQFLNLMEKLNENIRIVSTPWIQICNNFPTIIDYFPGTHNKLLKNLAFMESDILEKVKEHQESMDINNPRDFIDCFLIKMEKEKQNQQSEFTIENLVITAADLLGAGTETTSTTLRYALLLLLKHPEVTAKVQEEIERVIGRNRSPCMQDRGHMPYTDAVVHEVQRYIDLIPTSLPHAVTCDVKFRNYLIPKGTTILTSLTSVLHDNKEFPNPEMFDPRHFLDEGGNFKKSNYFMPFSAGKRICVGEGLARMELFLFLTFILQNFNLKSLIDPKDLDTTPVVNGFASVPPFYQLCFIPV
Sequence of Nuclear receptor subfamily 1 group I member 2 (Homo sapiens) (O75469 whole entry, looked up): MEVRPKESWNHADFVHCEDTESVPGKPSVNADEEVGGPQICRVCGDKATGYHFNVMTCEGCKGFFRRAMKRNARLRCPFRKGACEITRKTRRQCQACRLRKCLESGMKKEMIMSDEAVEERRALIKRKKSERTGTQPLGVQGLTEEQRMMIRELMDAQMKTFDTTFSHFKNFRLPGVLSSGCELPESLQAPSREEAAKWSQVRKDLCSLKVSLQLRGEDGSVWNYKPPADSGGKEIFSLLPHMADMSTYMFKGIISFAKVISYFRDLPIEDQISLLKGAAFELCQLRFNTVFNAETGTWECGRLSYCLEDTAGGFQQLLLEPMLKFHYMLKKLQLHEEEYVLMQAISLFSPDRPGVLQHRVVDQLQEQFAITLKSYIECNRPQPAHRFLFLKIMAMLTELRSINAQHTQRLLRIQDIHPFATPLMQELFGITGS
Sequence of Voltage-gated inwardly rectifying potassium channel KCNH2 (Homo sapiens) (Q12809 whole entry, looked up): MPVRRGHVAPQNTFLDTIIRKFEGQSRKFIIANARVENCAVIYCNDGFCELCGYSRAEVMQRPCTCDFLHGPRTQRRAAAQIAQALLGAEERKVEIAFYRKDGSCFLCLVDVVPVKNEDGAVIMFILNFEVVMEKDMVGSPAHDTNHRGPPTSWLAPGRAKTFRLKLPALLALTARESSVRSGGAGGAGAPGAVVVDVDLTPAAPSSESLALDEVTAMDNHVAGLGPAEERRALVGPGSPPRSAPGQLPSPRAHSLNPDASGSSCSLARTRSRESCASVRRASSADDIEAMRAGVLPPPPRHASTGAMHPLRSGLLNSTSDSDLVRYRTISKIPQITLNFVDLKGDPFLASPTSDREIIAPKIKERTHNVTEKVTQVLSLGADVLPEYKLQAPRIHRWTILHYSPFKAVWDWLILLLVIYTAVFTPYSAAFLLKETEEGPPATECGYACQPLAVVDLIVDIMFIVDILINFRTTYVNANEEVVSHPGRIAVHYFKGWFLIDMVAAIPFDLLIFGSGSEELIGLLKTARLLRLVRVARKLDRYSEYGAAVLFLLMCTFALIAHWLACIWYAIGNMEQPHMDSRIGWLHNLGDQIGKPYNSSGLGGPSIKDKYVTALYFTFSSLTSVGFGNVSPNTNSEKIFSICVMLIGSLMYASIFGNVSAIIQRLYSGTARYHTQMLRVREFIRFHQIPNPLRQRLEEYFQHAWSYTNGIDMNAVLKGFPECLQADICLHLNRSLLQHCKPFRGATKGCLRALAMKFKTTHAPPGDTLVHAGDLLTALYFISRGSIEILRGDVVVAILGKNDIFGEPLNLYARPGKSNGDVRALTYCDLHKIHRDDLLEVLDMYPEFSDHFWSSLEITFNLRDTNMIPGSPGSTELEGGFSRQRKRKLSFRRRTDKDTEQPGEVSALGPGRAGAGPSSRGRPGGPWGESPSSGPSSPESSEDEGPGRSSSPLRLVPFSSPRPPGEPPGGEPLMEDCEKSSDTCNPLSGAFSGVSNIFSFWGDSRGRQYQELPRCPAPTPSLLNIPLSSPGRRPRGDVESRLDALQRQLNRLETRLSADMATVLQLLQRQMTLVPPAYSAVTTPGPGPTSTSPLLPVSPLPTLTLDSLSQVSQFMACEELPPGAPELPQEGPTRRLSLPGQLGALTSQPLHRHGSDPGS
Sequence of Nuclear receptor subfamily 1 group I member 2 (Rattus norvegicus) (Q9R1A7 whole entry, looked up): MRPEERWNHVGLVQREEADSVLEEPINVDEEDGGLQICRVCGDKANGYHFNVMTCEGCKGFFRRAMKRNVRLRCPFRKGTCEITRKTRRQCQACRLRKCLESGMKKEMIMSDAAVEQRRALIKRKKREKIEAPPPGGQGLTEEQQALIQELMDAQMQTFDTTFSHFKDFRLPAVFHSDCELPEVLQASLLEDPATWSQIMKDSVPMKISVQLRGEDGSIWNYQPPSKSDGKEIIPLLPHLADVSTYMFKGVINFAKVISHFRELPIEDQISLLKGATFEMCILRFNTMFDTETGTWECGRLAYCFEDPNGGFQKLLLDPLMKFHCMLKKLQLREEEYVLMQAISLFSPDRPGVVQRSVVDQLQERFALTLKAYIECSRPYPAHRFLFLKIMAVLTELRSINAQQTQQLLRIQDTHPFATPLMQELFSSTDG

SMILES | Potency [1] | Potency [2] | Potency [3] | outcome [4] | Potency [5] | Potency [6] | Potency [7] | Potency [8] | Potency [9] | Potency [10] | Potency [11] | max activation [12] | Potency [13] | outcome [14] | Potency [15]
COCCCN | inactive | inactive | inactive | inactive | inactive | inactive | inactive | inactive | inactive | inactive | inactive | – | – | – | –
COCCOC(=O)c1ccccc1C(=O)OCCOC | inactive | inactive | inactive | inactive | inactive | inactive | inactive | 22.6 µM (active) and 25.2 µM (active) | 22.6 µM (active) and 35.6 µM (active) | inactive | inactive | – | – | – | –
CN/C(=C\[N+](=O)[O-])NCCSCc1csc(CN(C)C)n1 | inactive | inactive | inactive | inactive | inactive | inactive | 35.6 µM (active) and inactive | – | inactive | – | inactive | -2.39% (inactive) | inactive | inactive | inactive
Cc1ccc2ncccc2c1 | inactive | inactive | inactive | inactive | inactive | inactive | inactive | inactive | 39.9 µM (active) and inactive | inactive | inactive | – | – | – | –
COC(=O)CCCC(=O)OC | inactive | inactive | 54 µM (active) and inactive | inactive | inactive | inactive | inactive | inactive | inactive | – | inactive | – | – | – | inactive
